From PubChem BioAssay (NCATS)
“And” between values parts separate entries of the source, which are not always exact repeats. Equal entries are not always repeated. Records with an inconclusive call do not appear. The source made the active and inactive calls. Unless noted, the call rests on the fitted dose curve; in most records, active means well fitted cell-killing curve with a large enough effect; inconclusive means small, poorly fitted or top-dose-only effect, or effect the other way; inactive means flat fitted curve, though single readings scatter.

Experiments:
[1] = qHTS assay for cell viability of HEK293 cells (AID 743288); conditions: ATP luminescence (CellTiter-Glo), 18 h, active compounds read low; further: on the % scale 0 is the no-effect control and ±100 the full control effect; nearly all actives have a fitted effect of over 50% in size
In short: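 Parental HEK293 cells, 2,000 per well, preincubated at least 5 h at 37 C, then exposed to compounds in DMSO for 18 h at 37 C. Viability by CellTiter-Glo ATP luminescence after 30 min at room temperature.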

[2] = qHTS assay for cell viability of the p53RE-bla HCT-116 cell line (AID 743292); conditions: p53RE-bla HCT-116 viability, ATP luminescence, 16 h; series mostly up to 95 µM; further: on the % scale 0 is the no-effect control and ±100 the full control effect; nearly all actives have a fitted effect of over 55% in size
In short: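 HCT-116 p53RE-bla cells seeded 4,000/well; 5 h at 37 C; compound (DMSO) added; 16 h at 37 C; CellTiter-Glo added, 30 min RT; luminescence read.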

[3] = biological target: Nuclear receptor subfamily 1 group I member 2 (Rattus norvegicus) (UniProt Q9R1A7); experiment: qHTS assay for small molecule activators of the rat pregnane X receptor (rPXR) signaling pathway (AID 651751; call rule not given here; further: 0% is about no effect); conditions: rPXR reporter cells, luciferase (One-Glo), 24 h
[4] = qHTS assay for small molecule activators of the human pregnane X receptor (PXR) signaling pathway (AID 720659; call rule not given here; further: 0% is about no effect); conditions: DPX-2 HepG2 CYP3A4-luciferase, 24 h; series mostly up to 92.3 µM

Chain of Nuclear receptor subfamily 1 group I member 2 (Rattus norvegicus) (Q9R1A7 whole entry, looked up): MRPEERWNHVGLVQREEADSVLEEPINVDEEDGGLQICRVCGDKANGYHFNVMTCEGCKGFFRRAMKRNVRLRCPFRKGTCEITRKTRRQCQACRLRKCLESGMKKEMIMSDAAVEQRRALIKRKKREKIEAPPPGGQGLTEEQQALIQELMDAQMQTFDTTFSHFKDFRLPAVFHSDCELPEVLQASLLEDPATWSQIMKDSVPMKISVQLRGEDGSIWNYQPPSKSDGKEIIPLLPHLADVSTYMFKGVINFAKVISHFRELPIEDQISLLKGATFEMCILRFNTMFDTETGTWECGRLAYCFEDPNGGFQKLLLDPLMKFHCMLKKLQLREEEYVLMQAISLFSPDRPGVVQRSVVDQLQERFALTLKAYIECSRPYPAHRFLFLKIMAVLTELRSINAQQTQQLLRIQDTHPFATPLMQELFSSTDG

C/C=C(/C)C#N
inactive: max response [1] 0.0053% | Potency [2] | max response [3] 8.65% | outcome [4]

CO[Si](CCCNCCC[Si](OC)(OC)OC)(OC)OC
inactive: max response [1] 5.64% | Potency [2] | max response [3] 4.59% | outcome [4]

Cc1ccc(Cl)cc1
inactive: max response [1] -4.66% | Potency [2] | max response [3] -4.31% | outcome [4]

O=[N+]([O-])c1ccc(CCO)cc1
inactive: max response [1] -6.69% | Potency [2] | max response [3] 0.179% | outcome [4]

O=[N+]([O-])c1c(Cl)cc(Cl)cc1Cl
inactive: max response [1] 8.66% | Potency [2] | max response [3] 9.05% | outcome [4]

CCCCN(CCO)CCCC
inactive: max response [1] -7.26% | Potency [2] | max response [3] 1.69% | outcome [4]

O=C(O)c1ccccc1C(=O)O
inactive: max response [1] -4.91% | Potency [2] | max response [3] -4.53% | outcome [4]

c1ccc2[nH]cnc2c1
inactive: max response [1] 3.37% | Potency [2] | max response [3] 3.1% | outcome [4]

CN(C)CCCNCCCN
inactive: max response [1] -0.667% | Potency [2] | max response [3] -0.438% | outcome [4]

O=[N+]([O-])c1ccc2nc[nH]c2c1
inactive: max response [1] 3.84% | Potency [2] | max response [3] -0.905% | outcome [4]

CC(=O)OC(C)C
inactive: max response [1] 1.6% | Potency [2] | max response [3] -1.92% | outcome [4]

Cc1ccc(Cl)cc1N
inactive: max response [1] 3.66% | Potency [2] | max response [3] 0.767% | outcome [4]

Cc1ccccc1C(N)=O
inactive: max response [1] 10.1% | Potency [2] | max response [3] -3.36% | outcome [4]

Cc1ccc(C)c(N)c1
inactive: max response [1] -4.96% | Potency [2] | max response [3] -4.19% | outcome [4]

O=C(O[C@@H](C(=O)O)[C@@H](OC(=O)c1ccccc1)C(=O)O)c1ccccc1
inactive: max response [1] 9.93% | Potency [2] | max response [3] 4.96% | outcome [4]

O=Cc1ccc(CO)o1
inactive: max response [1] 6.14% | Potency [2] | max response [3] 1.25% | outcome [4]

Cc1ccccc1C#N
inactive: max response [1] -0.799% | Potency [2] | max response [3] -0.838% | outcome [4]

O=[N+]([O-])c1ccc(NCCO)c(OCCO)c1
inactive: max response [1] -2.57% | Potency [2] | max response [3] -2.89% | outcome [4]

Cc1cccc2sc(N)nc12
inactive: max response [1] 2.69% | Potency [2] | max response [3] 7.23% | outcome [4]

Cc1cc(C)c(N)cc1C
inactive: max response [1] -5.87% | Potency [2] | max response [3] 3.48% | outcome [4]

C=CC(=O)NC(C)C
inactive: max response [1] -0.14% | Potency [2] | max response [3] 3.94% | outcome [4]

Cc1ccc2ncccc2c1
inactive: max response [1] -3.3% | Potency [2] | max response [3] 2.4% | outcome [4]

CC(=O)Nc1ccc(C)cc1
inactive: max response [1] -2.69% | Potency [2] | max response [3] -0.0412% | outcome [4]

CCOCCOCC
inactive: max response [1] 0.474% | Potency [2] | max response [3] -2.52% | outcome [4]

c1ccc2c(c1)Oc1ccccc1S2
inactive: max response [1] 0.655% | Potency [2] | max response [3] -3.68% | outcome [4]

COC(=O)CCCC(=O)OC
inactive: max response [1] -4.02% | Potency [2] | max response [3] 1.21% | outcome [4]

C(=C/c1ccccc1)/c1ccccc1
inactive: max response [1] -10.3% | Potency [2] | max response [3] 0.267% | outcome [4]

CCCCCCCCC/C=C/CC1CC(=O)OC1=O (stereo unspecified)
inactive: max response [1] 0.292% | Potency [2] | max response [3] -1.93% | outcome [4]

c1ccc2c(c1)ccc1ncccc12
inactive: max response [1] 0.663% | Potency [2] | max response [3] 10.2% | outcome [4]

COc1ccccc1[N+](=O)[O-]
inactive: max response [1] -1.85% and -1.91% | Potency [2] | max response [3] 1.11% and 2.57% | outcome [4]

Cc1cc(C)cc(O)c1
inactive: max response [1] -5.39% | Potency [2] | max response [3] -0.901% | outcome [4]

O=Cc1ccc(C(=O)O)cc1
inactive: max response [1] -0.895% | Potency [2] | max response [3] -2.3% | outcome [4]

Cc1cscn1
inactive: max response [1] -3.62% | Potency [2] | max response [3] 0.103% | outcome [4]

Cc1ccc(C)cc1
inactive: max response [1] -11.4% | Potency [2] | max response [3] 0.288% | outcome [4]

CC(=O)Nc1ccc(N)cc1
inactive: max response [1] -3.85% | Potency [2] | max response [3] 9.42% | outcome [4]

CC1CCC2CC1C2(C)C (stereo unspecified)
inactive: max response [1] -8.03% | Potency [2] | max response [3] -2.72% | outcome [4]

CC(CCl)OC(C)CCl (stereo unspecified)
inactive: max response [1] -14.3% | Potency [2] | max response [3] 2.99% | outcome [4]

COC(=O)c1ccccc1
inactive: max response [1] 2.22% | Potency [2] | max response [3] 0.652% | outcome [4]

O=C(O)c1ccccc1[N+](=O)[O-]
inactive: max response [1] 3.94% | Potency [2] | max response [3] 0.256% | outcome [4]

CC(O)CC(C)O (stereo unspecified)
inactive: max response [1] 7.82% | Potency [2] | max response [3] 6.25% | outcome [4]

NC(=O)c1cccc([N+](=O)[O-])c1
inactive: max response [1] -1.82% | Potency [2] | max response [3] 6.83% | outcome [4]

CCCC(Cl)CCCC(Cl)CCC(Cl)CCC(Cl)CCC(Cl)CCCC(Cl)CCC (stereo unspecified)
inactive: max response [1] 8.25% | Potency [2] | max response [3] 2.04% | outcome [4]

CC(C=O)Cc1ccc(C(C)(C)C)cc1 (stereo unspecified)
inactive: max response [1] 9% and 0.62% | Potency [2] | max response [3] 2.84% and 3.47% | outcome [4]

Cc1cccc(C)c1O
inactive: max response [1] 0.15% | Potency [2] | max response [3] 2.68% | outcome [4]

c1ccsc1
inactive: max response [1] 6.51% | Potency [2] | max response [3] -1.04% | outcome [4]

Cc1c(C(=O)O)cccc1[N+](=O)[O-]
inactive: max response [1] 6.06% | Potency [2] | max response [3] 0.0854% | outcome [4]

CCCCC(C=O)CC (stereo unspecified)
inactive: max response [1] -9.34% | Potency [2] | max response [3] -0.0559% | outcome [4]

OC/C(Br)=C(\Br)CO
inactive: max response [1] 0.0424% | Potency [2] | max response [3] 0.247% | outcome [4]

CC(C)c1ccccc1
inactive: max response [1] -0.678% | Potency [2] | max response [3] -5.7% | outcome [4]

[O-]/[N+](=N\O)c1ccccc1
inactive: max response [1] -16.3% | Potency [2] | max response [3] -1.54% | outcome [4]

C=CCn1c(=O)n(CC=C)c(=O)n(CC=C)c1=O
inactive: max response [1] 8.26% | Potency [2] | max response [3] 4.89% | outcome [4]

CCCCC(=O)N(C)C
inactive: max response [1] -5.96% | Potency [2] | max response [3] -1.49% | outcome [4]

CCOc1cccc(N)c1
inactive: max response [1] 5.75% | Potency [2] | max response [3] -4.44% | outcome [4]

CCCCC(CC)COCC1CO1 (stereo unspecified)
inactive: max response [1] 0.479% | Potency [2] | max response [3] 9.04% | outcome [4]

C/C(C=O)=C/c1ccccc1
inactive: max response [1] 5.25% | Potency [2] | max response [3] 2.25% | outcome [4]

CCCCCO
inactive: max response [1] 0.87% | Potency [2] | max response [3] -1.89% | outcome [4]

CN(C)CCCCl
inactive: max response [1] 7.77% | Potency [2] | max response [3] 3.08% | outcome [4]

CC(C)(C)OCC1CO1 (stereo unspecified)
inactive: max response [1] -0.898% | Potency [2] | max response [3] 0.0184% | outcome [4]

C1CCOC1
inactive: max response [1] -1.37% | Potency [2] | max response [3] 2.84% | outcome [4]

C=C(C)C(=O)OCCCCCCCCCC
inactive: max response [1] -5.31% | Potency [2] | max response [3] 3.26% | outcome [4]

CCCCCCCCC
inactive: max response [1] 9.61% | Potency [2] | max response [3] 3.91% | outcome [4]

CCCOCC(C)O (stereo unspecified)
inactive: max response [1] 2.22% | Potency [2] | max response [3] -0.746% | outcome [4]

Cc1ccc(C(=O)O)cc1
inactive: max response [1] -10.4% | Potency [2] | max response [3] 3.84% | outcome [4]

CC(C)(c1cc(Br)c(OCC(Br)CBr)c(Br)c1)c1cc(Br)c(OCC(Br)CBr)c(Br)c1 (stereo unspecified)
inactive: max response [1] -17.5% | Potency [2] | max response [3] 6.37% | outcome [4]

CC=C(Cl)Cl
inactive: max response [1] 5.81% | Potency [2] | max response [3] -4.19% | outcome [4]

CCCOCC(C)OCC(C)O (stereo unspecified)
inactive: max response [1] -8.35% | Potency [2] | max response [3] -1.49% | outcome [4]

CNc1ccc([N+](=O)[O-])cc1
inactive: max response [1] 0.311% | Potency [2] | max response [3] 8.26% | outcome [4]

O=C(O)c1cccc([N+](=O)[O-])c1
inactive: max response [1] 4.89% and -8.68% | Potency [2] | max response [3] -0.759% and -3.01% | outcome [4]

CC(C)Nc1ccccc1
inactive: max response [1] -1.42% | Potency [2] | max response [3] 4.55% | outcome [4]

O=[N+]([O-])c1ccc(Cl)cc1Cl
inactive: max response [1] 0.0931% | Potency [2] | max response [3] -0.131% | outcome [4]

C=CCCCCCC
inactive: max response [1] 3.39% | Potency [2] | max response [3] 3.09% | outcome [4]

O=C(O)c1cc(Cl)cc(Cl)c1
inactive: max response [1] 9.31% | Potency [2] | max response [3] -3.46% | outcome [4]

CC(=O)Nc1cccc(N)c1
inactive: max response [1] 8.3% | Potency [2] | max response [3] -0.641% | outcome [4]

CC=O
inactive: max response [1] -3.08% | Potency [2] | max response [3] -4.58% | outcome [4]

CC(=O)c1cc(C)oc1C
inactive: max response [1] -13.5% | Potency [2] | max response [3] 1.56% | outcome [4]

C=CCCCC
inactive: max response [1] 3.02% | Potency [2] | max response [3] 0.496% | outcome [4]

NC(=S)NNC(N)=S
inactive: max response [1] -2.43% and -16.6% | Potency [2] | max response [3] -3.78% and 5.23% | outcome [4]

Nc1cccc(N)c1
inactive: max response [1] 5.39% | Potency [2] | max response [3] 11.3% | outcome [4]

Cc1nc2ccc(Cl)cc2[nH]1
inactive: max response [1] 5.07% | Potency [2] | max response [3] -1.68% | outcome [4]
